Out of some 4,500 compounds screened, about 200 (4.4%) were called active. The entries come from a sample that favours actives as a whole. Unmarked numbers belong to inactive results.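 Rule for the calls: active = cell survival measured by absorbance rises more than 2.5-fold over infected cells without compound; inactive = the rest.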
Test: survival after telomere uncapping, modulators, primary screen, cell-based (AID 1259312);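 note: virus expresses mutant telomerase RNA that uncaps telomeres and kills cells; compound added 2 days after infection so exposure lasts 3 days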
Conditions: HCT116 + Ad-hTR-mut, MTT, 5 d; at 10 µM, hits give high values

Compound	fold change
Cc1ccc(C2C3=C(CC(C)(C)CC3=O)OC3=C2C(=O)CC(C)(C)C3)s1	-5.64
NC[C@@H]1O[C@H](O[C@H]2[C@@H](O)[C@H](O[C@@H]3[C@@H](O)[C@H](N)C[C@H](N)[C@H]3O[C@H]3O[C@H](CN)[C@@H](O)[C@H](O)[C@H]3N)O[C@@H]2CO)[C@H](N)[C@@H](O)[C@@H]1O	-1.27
Cn1c(SCc2nc3ccc([N+](=O)[O-])cc3[nH]2)nc2ccccc21	-1.29
OCc1ccc(O)c2ncccc12	-7.69
CSc1ccc(C2C(C#N)=C(N)Oc3n[nH]c(C(C)(C)C)c32)cc1 (stereo not drawn)	-1.76
O=C1CC(c2ccccc2)CC2=C1C(c1ccc(OC(F)(F)F)cc1)Nc1ccccc1N2 (stereo not drawn)	-1.06
COC(=O)c1nonc1N	-1.05
CCCOC(=O)C1=C(C)NC2=C(C(=O)CC(C)(C)C2)C1c1ccc(C)o1 (stereo not drawn)	-1.43
CCCc1ccn(CCSCC)c1-c1cccs1	-2.47
O=S(=O)(O)c1ccc(-c2nnc(-c3ccccn3)nc2-c2ccc(S(=O)(=O)O)o2)o1	-1.16
CS(=O)(=O)Nc1cccc(Cl)c1Cl	-1.31
O=C(c1ccc(COc2ccc(I)cc2)o1)N1CCCC1	-1.09
Cn1cnnc1-c1ccc(N)cc1	-1.13
Clc1cccc(N2CCN(Cn3nnc4ccccc43)CC2)c1	3.04 (active)
N#CC(C(N)=S)=P(c1ccccc1)(c1ccccc1)c1ccccc1	-1.25
Fc1ccccc1CSC1=NCCN1	3.44 (active)
CC1NC(=O)N(C(C)(C)C)C(=O)C1Cl (stereo not drawn)	3.94 (active)
N#CC1=C(N)Oc2c(c3ccccc3oc2=O)C12C(=O)Nc1ccc(Br)cc12 (stereo not drawn)	2.59 (active)
Cc1cc2c(c(=O)o1)C(c1ccncc1)C(C#N)=C(N)O2 (stereo not drawn)	3.96 (active)
CSc1nc(SCC(=O)c2ccc3c(c2)OCO3)nc(N)c1C#N	1.54
O=C(Nc1ccccc1)Nc1snnc1C(=O)O	4.77 (active)
O=C1CN(C(=O)CSC2CCS(=O)(=O)C2)c2ccccc2N1 (stereo not drawn)	-1.24
O=S1(=O)N=C(N2CCCc3ccccc32)c2ccccc21	1.46
N#Cc1c(-c2ccc(Cl)cc2Cl)csc1N	-1.22
COC(=O)C1=C(C)NC(=S)NC1c1cccs1 (stereo not drawn)	1.16

Compound	fold change
N#Cc1sc2nc3c(cc2c1N)CCCC3	1.19
N#CC1=C(N)Oc2ccc(N)cc2C12C(=O)Nc1ccccc12 (stereo not drawn)	2.67 (active)
N#CC1(C#N)C(c2c(F)cccc2Cl)[C@@H](C(=O)c2ccc(F)cc2)N2c3ccccc3C=C[C@@H]21 (stereo partly drawn)	3.43 (active)
Cc1cc(C)c(O)c(C(CC(C)C)c2cc(C)cc(C)c2O)c1	-4.02
Nc1ccc(N2CCCC2)c(C(F)(F)F)c1	1.69
CCOC(=O)c1csc(N)n1	2.59 (active)
CC(C)CC(=O)NC1CCCCCC1	-1.5
NCC12CC3CC(CC(C3)C1)C2	-1.38
Nc1ccc(Cn2ccnc2)cc1	-1.06
O=c1[nH]c(SCc2nc3ccc([N+](=O)[O-])cc3[nH]2)nc2ccccc12	inactive
CCN(C(=O)c1cccs1)C1CCCCC1	-1.05
Cn1c(COc2ccc(C3CCCCC3)cc2)n[nH]c1=S	2.92 (active)
N#CC1(C#N)C(c2ccc(Cl)cc2Cl)C(C(=O)c2ccccc2)N2c3ccccc3C=CC21 (stereo not drawn)	1.29
CSCCC(C(=O)O)N1C(=O)/C(=C2/C(=O)N(C)c3ccccc32)SC1=S (stereo not drawn)	-1.54
O=C(O)c1csc2c1CCCC2	2.51 (active)
Nc1nonc1C(=O)O	-1.12
O=C(O)C1=C/C(=C(/c2ccccc2)c2cc(C(=O)O)c(O)c3ccccc23)c2ccccc2C1=O	1.42
CCOC(=O)CO/N=C(\C(=O)O)c1ccn[nH]1	inactive
COCCNC(=O)C(=O)NCCC1=CCCCC1	1.05
CN1N=C(C(=O)O)CCC1=O	2.58 (active)
O=C(O)C1CCCN1S(=O)(=O)c1cc(Cl)ccc1Cl (stereo not drawn)	-1.09
COCCCN1C(=O)/C(=C/c2cccs2)SC1=S	-1.09
O=S(=O)(c1ccc(Oc2ccc(Br)cc2)cc1)N1CCOCC1	-1.23
CC1SC2(C(=O)Nc3ccccc32)N(c2cccc(Br)c2)C1=O (stereo not drawn)	-4.19
N=C1SCC(=O)N1c1nccs1	1.78

Compound	fold change
O=C1CCCN1c1ccc(S(=O)(=O)Cl)cc1	1.34
NC(=O)CCCc1c[nH]c2ccccc12	1.03
Cc1cc(C)n(C(=O)c2nn(C)cc2[N+](=O)[O-])n1	1.61
CN(Cc1cc(Br)cc(Br)c1N)C1CCCCC1	-1.39
Cc1ccnc(SC2CC(=O)N(c3ccc4ccccc4c3)C2=O)n1 (stereo not drawn)	-1.04
Cn1cc(Cl)c(C(=O)N2CCc3ccccc3C2)n1	-2.46
O=C(CCn1cnnn1)Nc1nc2cc(OC(F)(F)F)ccc2s1	1.2
CC(=O)N1CCCc2cc(S(=O)(=O)NC(C)(C)C)ccc21	-1.21
Nc1n[nH]c(-c2cccnc2)n1	2.61 (active)
N#Cc1c(C(F)(F)F)cc(-c2cccs2)oc1=S	-2.59
O=C1C(=Cc2c[nH]c3ccccc23)C(=O)c2ccccc21	-1.41
CCCN1CC2=C(OC(N)=C(C#N)C2c2ccc(SC)cc2)/C(=C/c2ccc(SC)cc2)C1 (stereo not drawn)	5.06 (active)
COC(=O)CNC(=O)c1ccn[nH]1	-1.28
Clc1ccc(N=Cc2cccc3ccccc23)nc1	1.13
CC1CC[C@H](C(C)C)C(O)C1 (stereo partly drawn)	-1.42
S=c1nc(-c2ccccc2Cl)[nH][nH]1	-1.2
Cc1c(C(=O)OC(C)C)sc(NC(=O)C(F)(F)C(F)(F)C(F)(F)C(F)(F)F)c1C(=O)OC(C)C	-1.73
CCCSc1nnc(-c2ccc(Cl)cc2Cl)o1	2.03
N#CC1=C(N)OC2=C(C(=O)CCC2)C1c1ccc(Br)s1 (stereo not drawn)	-1.06
O=C(c1ccc(COc2ccc(Cl)cc2Cl)o1)n1cc(Br)cn1	-1.16
O=C(O)/C=C/C(=O)NC1CCCCC1	3.98 (active)
c1ccc(-n2nnnc2SCSc2nnnn2-c2ccccc2)cc1	3.7 (active)
N#Cc1c(N)nc2c(c1-c1ccc(Cl)cc1Cl)CCCCC2	4.06 (active)
